In PubChem BioAssay (NCI) one finds growth data, which are given here for 9 compounds.

Common to all, as to test: NCI-60 one-dose screen, 48 h (100 = growth as untreated, 0 = no growth, -100 = all killed)
For one assay, the system named is NCI-H23 lung. The conditions noted are these: 10 µM unless noted.
For a further assay, the system named is NCI-H226 lung. The conditions noted are these: 10 µM unless noted.
For another assay, the system named is NCI-H322M lung. The conditions noted are these: 10 µM unless noted.
Another assay has as its system HOP-62 NSCLC. The conditions noted are these: 10 µM unless noted.
The next assay concerns HOP-92 NSCLC. Conditions: 10 µM.
The subject of the next assay is NCI-H522 lung. Conditions: 10 µM.
For another assay, the system named is A549/ATCC NSCLC. The conditions noted are these: 10 µM unless noted.
The subject of another assay is 786-0 renal. Conditions: 10 µM unless noted.
Another assay deals with COLO 205 colon. Conditions: 10 µM unless noted.
The subject of another assay is DU-145 prostate. Conditions: 10 µM unless noted.
The subject of a further assay is K-562 leukemia. The conditions noted are these: 10 µM unless noted.
For a further assay, the system named is MALME-3M melanoma. Conditions: 10 µM unless noted.
In another assay the test system is MDA-MB-231 breast. Conditions: 10 µM unless noted.
The next assay deals with RXF 393 renal. Conditions: 10 µM unless noted.
The test system of the next assay is SF-268 CNS. The conditions noted are these: 10 µM unless noted.
The subject of another assay is SF-295 CNS. Conditions: 10 µM unless noted.
Another assay has as its system SF-539 CNS. The conditions noted are these: 10 µM unless noted.
A further assay relates to UACC-257 melanoma. Conditions: 10 µM unless noted.
The test system of another assay is M14 melanoma. Conditions: 10 µM unless noted.
The test system of a further assay is NCI-H460 lung. Conditions: 10 µM unless noted.

Each structure is given as a SMILES string. About 83,000 compounds went through this panel and 20% of them were active in at least one assay; those are over-represented in the sample as a whole.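 The endpoint reported here, percent growth, reads 100 for growth as untreated, 0 for no net growth and -100 for all cells dead.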 Unmarked numbers belong to inactive results. The source made the active and inactive calls. The calls were made as follows: active = growth percent below 10; inactive = the rest.

As for `O=C(Nc1ccc(Cl)c(Cl)c1)O/N=C\c1c(Cl)ccc([N+](=O)[O-])c1Cl`, the growth in the assay with NCI-H23 lung was 27%; in the assay on NCI-H226 lung, 58.4%; in the assay on NCI-H322M lung it was 11.6%; in the assay with HOP-62 NSCLC it was -86.3% (active); in the assay on HOP-92 NSCLC, 6.84% (active); in the assay on NCI-H522 lung, -90.4% (active). The growth in the assay with A549/ATCC NSCLC is 45.5%; in the assay on 786-0 renal, 5.13% (active); with COLO 205 colon, -83.3% (active); in the assay with DU-145 prostate it was -82.5% (active); with K-562 leukemia, -7.08% (active); in the assay with MALME-3M melanoma it was -44.9% (active). The growth in the assay on MDA-MB-231 breast was -59.7% (active); in the assay on RXF 393 renal it was -45.1% (active); in the assay on SF-268 CNS it was -4.9% (active); with SF-295 CNS, 83.9%; in the assay with SF-539 CNS, 4.51% (active); in the assay with UACC-257 melanoma, -49.2% (active). The growth in the assay on M14 melanoma was 32%.
With `Cc1ccc(NCc2cn(-c3ccc(C(=O)O)cc3)nc2-c2ccc(C(=O)O)cc2)cc1`, the growth is 92.2% with NCI-H23 lung; 107% with NCI-H226 lung; 99.7% with NCI-H322M lung; 100% in the assay with HOP-62 NSCLC; 107% in the assay on HOP-92 NSCLC; 86.2% in the assay on NCI-H522 lung. Also, the growth in the assay with A549/ATCC NSCLC is 94.9%; in the assay with 786-0 renal, 103%; with COLO 205 colon it was 104%; with DU-145 prostate it was 100%; with K-562 leukemia, 102%; in the assay on MALME-3M melanoma it was 93.1%. The growth with MDA-MB-231 breast was 108%; in the assay with RXF 393 renal it was 121%; with SF-268 CNS it was 92.8%; in the assay with SF-295 CNS it was 103%; with SF-539 CNS it was 101%; in the assay on UACC-257 melanoma it was 97.6%. For the same compound, the growth with M14 melanoma is 99.3%.
On to `CCN(CC)CCNc1ncnc2c1cnn2-c1ccc(Cl)cc1`, for which the growth in the assay with NCI-H23 lung is 76.5%; in the assay with NCI-H226 lung it was 100%; with NCI-H322M lung it was 92.8%; in the assay with HOP-62 NSCLC, 114%; in the assay with NCI-H460 lung it was 85%; in the assay on 786-0 renal, 106%. Further, the growth in the assay on COLO 205 colon is 15.9%; in the assay on DU-145 prostate, 94.5%; with K-562 leukemia it was 45%; with MALME-3M melanoma, 88.9%; in the assay on MDA-MB-231 breast it was 61.1%; with SF-268 CNS it was 81.7%. The growth with SF-295 CNS is 85.7%; in the assay with SF-539 CNS, 70%.
Turning to `COc1ccc(/C(=C(\c2ccccc2)[N+](=O)[O-])c2ccc(OCCN3CCCC3)cc2)cc1`, the growth is 74.9% with NCI-H23 lung; 72.8% with NCI-H226 lung; 87.2% in the assay with NCI-H322M lung; 94.1% in the assay on HOP-62 NSCLC; 59.5% in the assay with HOP-92 NSCLC; 83.7% with NCI-H522 lung. Further, the growth in the assay on A549/ATCC NSCLC was 78.4%; with 786-0 renal, 15.2%; in the assay on COLO 205 colon, 8.89% (active); with DU-145 prostate, 89.3%; in the assay on K-562 leukemia, 13.7%; with MALME-3M melanoma it was -7.32% (active). Also, the growth was 55% with MDA-MB-231 breast; 25% with RXF 393 renal; 84.4% in the assay with SF-268 CNS; 31.9% in the assay on SF-295 CNS; 28.6% in the assay on SF-539 CNS; -26.1% (active) with UACC-257 melanoma. Besides, in the assay with M14 melanoma, the growth was -73.4% (active).
Turning to `Oc1ccc(N=Nc2ccc(N=Nc3ccccc3)cc2)cc1`, the growth with NCI-H23 lung is 59.9%; in the assay on NCI-H226 lung it was 57%; with NCI-H322M lung it was 49.7%; with HOP-62 NSCLC it was 59.3%; in the assay on HOP-92 NSCLC, 79.8%; in the assay on NCI-H522 lung, -15.1% (active). Moreover, the growth was 9.84% (active) with A549/ATCC NSCLC; 38.3% in the assay on 786-0 renal; 84.8% with COLO 205 colon; 49.3% in the assay on DU-145 prostate; -7.03% (active) with K-562 leukemia; 111% in the assay with MALME-3M melanoma. Also, the growth in the assay with MDA-MB-231 breast is 54.7%; in the assay on RXF 393 renal it was 98.2%; in the assay on SF-268 CNS, 36.9%; with SF-295 CNS, 8.6% (active); in the assay on SF-539 CNS it was 2.09% (active); with UACC-257 melanoma, 53%. In the assay with M14 melanoma, the growth was 26.7%.
On to `CC(C)(C)C(=O)OCOP(=O)(OCOC(=O)C(C)(C)C)C1CC(O)N(O)C1=O` (stereo unspecified), for which the growth in the assay on NCI-H23 lung is 21%; with NCI-H226 lung, 71.6%; in the assay on NCI-H322M lung it was 30.5%; in the assay with HOP-62 NSCLC it was 35.7%; in the assay with HOP-92 NSCLC it was 28.2%; with NCI-H522 lung it was 8.02% (active). Besides, the growth is 64.3% in the assay on A549/ATCC NSCLC; 14.5% in the assay with 786-0 renal; 45% with COLO 205 colon; 44.4% with DU-145 prostate; 15.2% with K-562 leukemia; 41.2% in the assay with MALME-3M melanoma. In addition, the growth in the assay with MDA-MB-231 breast is 42.7%; in the assay on RXF 393 renal, 1.26% (active); in the assay with SF-268 CNS, 13.3%; in the assay on SF-295 CNS, 67%; with SF-539 CNS, 39.3%; in the assay on UACC-257 melanoma it was 63.1%. In addition, in the assay with M14 melanoma, the growth was 55.6%.
In the case of `CCC(C)(C)c1ccc(OCCCCCCN2CCN(c3ccc(C)c(Cl)c3)CC2)cc1`, the growth in the assay with NCI-H23 lung was 62.3%; with NCI-H226 lung it was 73.7%; with NCI-H322M lung it was 88.3%; in the assay with HOP-62 NSCLC, 98.3%; in the assay with HOP-92 NSCLC it was 82.6%; in the assay with NCI-H522 lung, 84.6%. For the same compound, the growth in the assay with A549/ATCC NSCLC is 97%; in the assay with 786-0 renal, 95.7%; in the assay with COLO 205 colon, 91.4%; in the assay with DU-145 prostate, 86%; in the assay with K-562 leukemia, 78.4%; with MALME-3M melanoma, 86.7%. Further, the growth with MDA-MB-231 breast was 115%; in the assay on RXF 393 renal it was 95.6%; in the assay on SF-268 CNS, 82.5%; in the assay with SF-295 CNS, 85.7%; in the assay with SF-539 CNS, 98.6%; in the assay on UACC-257 melanoma, 110%. The growth with M14 melanoma was 93.7%.
Regarding `CCCCCCNc1nc(N2CCOCC2)c2[nH]c(NCCCCCC)nc2n1`, the growth was -94.5% (active) with NCI-H23 lung; -82.9% (active) in the assay on NCI-H226 lung; -46.7% (active) in the assay on NCI-H322M lung; -95.9% (active) with HOP-62 NSCLC; -77.7% (active) in the assay with HOP-92 NSCLC; -79.8% (active) in the assay on NCI-H522 lung. For the same compound, the growth was -90.1% (active) with A549/ATCC NSCLC; -100% (active) in the assay with 786-0 renal; -64.8% (active) with COLO 205 colon; -88.1% (active) in the assay with DU-145 prostate; -52.4% (active) in the assay on K-562 leukemia; -62.2% (active) in the assay with MALME-3M melanoma. The growth with MDA-MB-231 breast was -94.4% (active); in the assay with RXF 393 renal, -84.9% (active); in the assay on SF-268 CNS, -92.8% (active); in the assay on SF-295 CNS, -61.8% (active); with SF-539 CNS, -94.4% (active); with UACC-257 melanoma, -95.4% (active). In addition, the growth with M14 melanoma is -98% (active).
On to `CN1C(=O)C(=Cc2coc3ccc(Br)cc3c2=O)C(=O)N(C)C1=O`, for which the growth in the assay with NCI-H23 lung was 94.5%; in the assay with NCI-H226 lung it was 97.2%; in the assay with NCI-H322M lung, 124%; with HOP-62 NSCLC, 94.5%; with HOP-92 NSCLC, 81.3%; in the assay with NCI-H522 lung, 95%. Moreover, the growth in the assay with A549/ATCC NSCLC is 97.8%; with 786-0 renal it was 112%; with COLO 205 colon, 106%; in the assay with DU-145 prostate it was 103%; in the assay on K-562 leukemia it was 127%; in the assay with MALME-3M melanoma, 139%. Besides, the growth in the assay with MDA-MB-231 breast was 97.6%; in the assay with RXF 393 renal, 93.6%; with SF-268 CNS, 97.6%; in the assay on SF-295 CNS it was 120%; with SF-539 CNS it was 100%; with UACC-257 melanoma, 101%. In addition, in the assay on M14 melanoma, the growth was 99.8%.
